Screens deposited in PubChem BioAssay by National Center for Advancing Translational Sciences (NCATS).
POLI inh – blocks human DNA polymerase iota activity; Q9UNA4; Pol iota fluorescent replication assay, 10 min; Potency, µM (doses to about 115 µM), for the others: top-dose activity, negative = inhibition, hits mostly inhibitors; 390,000 tested, 1% active
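Fluorescent replication assay read twice, at 0 min and 10 min after adding 50 nM (final) substrate. Enzyme (10 nM) and compounds were first incubated 15 min at room temperature; enzyme-free buffer wells were negative controls.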
POLB inh – blocks human DNA polymerase beta activity. P06746. Pol beta primer extension/strand displacement, fluorescence kinetic. Potency, µM (top dose mostly 114 µM), without a hit: at the highest dose activity change, negative = inhibition, most hits filed as inhibitors. 340,000 tested, 1.3% active; note: % is set by controls: 0 for no effect and ±100 for the full control effect
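Kinetic readout of DNA synthesis with strand displacement by Pol beta. Compound and 10 nM enzyme sit 15 min at room temperature; 50 nM substrate starts the reaction, read immediately and at 10 min.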
Pol eta inh-1 – DNA polymerase eta (human) inhibition; Potency, µM (doses to about 114 µM), inactives show top-dose activity change, negative = inhibition, actives largely listed as inhibitors; 390,000 tested, 1.2% active; recombinant Pol eta, fluorescent DNA replication assay; AID 588591; Q9Y253; note: % is set by controls: 0 for no effect and ±100 for the full control effect
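Fluorescent replication assay: 50 nM final substrate added after a 15 min room-temperature compound preincubation with 10 nM enzyme. Signal taken at 0 min and again at 10 min.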
FEN1 inhibitor – human FEN1 inhibition; P39748; Recombinant FEN1 flap cleavage, fluorescence, 15 min; Potency, µM (highest dose often 114 µM), without a hit: top-dose activity change, negative = inhibition, most hits filed as inhibitors; 390,000 tested, 0.35% active; AID 588795; note: % is set by controls: 0 for no effect and ±100 for the full control effect; nearly all actives have a fitted effect of over 65% in size
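Potency values derive from four-parameter Hill fits of normalized qHTS data. The reaction used 10 nM FEN1 preincubated 15 min at room temperature with compound, then 50 nM DNA substrate, read at 0 and 15 min.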
WRN inhibitor – WRN helicase (human) inhibition; Potency, µM (top dose mostly 114 µM), for inactives: at the top dose activity change, negative = inhibition, actives largely listed as inhibitors; Q14191; WRN helicase unwinding, fluorescent forked duplex, kinetic; AID 651768; 360,000 tested, 0.46% active; note: % is set by controls: 0 for no effect and ±100 for the full control effect; nearly all actives have a fitted effect of over 55% in size
Target sequence (Q14191 whole entry, looked up): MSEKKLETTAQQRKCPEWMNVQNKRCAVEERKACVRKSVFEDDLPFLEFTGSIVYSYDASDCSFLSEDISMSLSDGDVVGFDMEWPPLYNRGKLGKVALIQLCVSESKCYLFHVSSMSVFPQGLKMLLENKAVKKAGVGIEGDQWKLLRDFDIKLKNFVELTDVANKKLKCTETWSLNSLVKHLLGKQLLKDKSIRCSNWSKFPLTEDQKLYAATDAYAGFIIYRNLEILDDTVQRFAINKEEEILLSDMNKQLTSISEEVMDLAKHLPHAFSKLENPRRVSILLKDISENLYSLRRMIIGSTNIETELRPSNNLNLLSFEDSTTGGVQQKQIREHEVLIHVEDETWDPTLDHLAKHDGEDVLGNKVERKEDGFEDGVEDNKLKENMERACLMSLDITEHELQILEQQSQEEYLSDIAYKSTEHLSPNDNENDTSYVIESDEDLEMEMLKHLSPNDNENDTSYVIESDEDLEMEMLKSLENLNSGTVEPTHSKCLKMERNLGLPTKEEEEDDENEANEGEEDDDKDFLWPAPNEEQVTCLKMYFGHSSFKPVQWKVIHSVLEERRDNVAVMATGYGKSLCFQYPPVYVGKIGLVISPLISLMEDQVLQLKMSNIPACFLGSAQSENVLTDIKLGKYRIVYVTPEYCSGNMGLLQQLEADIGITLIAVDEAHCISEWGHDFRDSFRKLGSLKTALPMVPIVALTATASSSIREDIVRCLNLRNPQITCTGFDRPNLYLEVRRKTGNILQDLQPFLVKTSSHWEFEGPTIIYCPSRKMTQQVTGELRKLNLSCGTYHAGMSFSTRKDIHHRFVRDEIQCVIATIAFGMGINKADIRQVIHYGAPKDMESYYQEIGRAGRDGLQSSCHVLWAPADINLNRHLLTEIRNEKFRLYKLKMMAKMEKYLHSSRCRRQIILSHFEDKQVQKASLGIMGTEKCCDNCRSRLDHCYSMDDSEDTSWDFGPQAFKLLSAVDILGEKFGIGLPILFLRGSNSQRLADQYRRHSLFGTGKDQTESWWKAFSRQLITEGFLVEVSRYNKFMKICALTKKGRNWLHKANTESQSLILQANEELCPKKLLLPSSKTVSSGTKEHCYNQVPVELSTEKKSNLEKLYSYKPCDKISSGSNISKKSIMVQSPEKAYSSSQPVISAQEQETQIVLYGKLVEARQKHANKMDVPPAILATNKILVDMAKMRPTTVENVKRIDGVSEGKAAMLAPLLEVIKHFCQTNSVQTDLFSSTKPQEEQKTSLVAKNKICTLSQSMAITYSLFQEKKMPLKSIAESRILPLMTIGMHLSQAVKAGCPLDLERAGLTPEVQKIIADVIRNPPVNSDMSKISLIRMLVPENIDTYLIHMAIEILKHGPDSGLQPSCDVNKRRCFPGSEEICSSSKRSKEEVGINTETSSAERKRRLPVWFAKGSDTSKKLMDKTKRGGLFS
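Fluorescence dequenching readout, ex 525 nm/em 598 nm, kinetic mode: forked duplex DNA (100 nM final) with adjacent fluorophore and quencher unwound by WRN (20 nM final) with 2 mM ATP. Compound preincubation 15 min, room temperature.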
Pol kappa inh-1 – inhibitors of human DNA polymerase kappa; Potency, µM (highest dose often 107 µM), without a hit: at the top dose activity, negative = inhibition, most hits filed as inhibitors; 400,000 tested, 0.53% active; purified Pol kappa, fluorescent DNA synthesis assay, 10 min; Q9UBT6; note: % is set by controls: 0 for no effect and ±100 for the full control effect
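10 nM Pol kappa was preincubated with compounds for 15 min at room temperature. Reaction started with 50 nM (final) substrate. Fluorescence read kinetically at 0 and 10 min.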
HEK293 tox – reduces HEK-293 cell viability in GALK counter-screen; shares compounds with Pol eta inh-1; HEK-293 viability, ATP luminescence (CellTiter-Glo), 24/48 h; Potency, µM (highest dose often 46.1 µM), for inactives: at the highest dose activity change, negative = cytotoxicity, usual class: inhibitors; 170 tested, 10% active; AID 2547; note: % is set by controls: 0 for no effect and ±100 for the full control effect
Pol kappa inh-2 – Pol kappa (human) inhibition, cherry-pick confirmation. shares compounds with Pol eta inh-1. Potency, µM, usual class: inhibitors. 920 tested, 76% active. purified Pol-kappa, fluorescent strand-displacement substrate. AID 720501
Pol eta inh-2 – Pol eta (human) inhibition, cherry-pick confirmation | shares compounds with Pol eta inh-1 | Pol eta primer extension, TAMRA/BHQ fluorescence, 10 min | Potency, µM, actives largely listed as inhibitors | 2,600 tested, 64% active
An asterisk follows results filed as active; [ ] = dose if it differs, or a comment. The list is not random: actives were taken first. Their share in the collection is about 2.4%. Calls come from the whole dose curve; as a rule, active = well fitted curve in the direction sought with a large enough effect; inconclusive = small, poorly fitted or top-dose-only effect, or another doubt; inactive = no such curve, though single readings can be large; an effect the other way counts as inactive or inconclusive. Potency is the fitted concentration of half-maximal effect.

Screening Cc1ccc(-c2nc(N3CCN(S(=O)(=O)c4ccc(F)cc4)CC3)c3ccc(Cl)cc3n2)cc1 returned POLI inh -2%, FEN1 inhibitor -2% and Pol kappa inh-1 14%.
O=C(Cc1ccc([N+](=O)[O-])cc1)N/N=C/c1ccc([N+](=O)[O-])o1 was read as POLI inh inconclusive, POLB inh -13%, Pol eta inh-1 3%, FEN1 inhibitor -22%, WRN inhibitor -9% and Pol kappa inh-1 -34%.
Screening C#Cc1ccc([C@H]2C=C(C(=O)OCC=C)O[C@@H](OCCCCO)C2)cc1 returned POLI inh 56µM*, Pol eta inh-1 32µM*, FEN1 inhibitor -16%, WRN inhibitor -14%[11.6 µM], Pol kappa inh-1 inconclusive and Pol eta inh-2 67*.
Screening COc1ccc(-c2[nH]c(-c3ccccc3)nc2SCC(=O)Nc2ccc3c(c2)OCO3)cc1 returned POLI inh -10%, POLB inh -13%, Pol eta inh-1 -11%, FEN1 inhibitor -3% and Pol kappa inh-1 -22%.
For COc1cc(NC(=O)COC(=O)CCc2nc3ccccc3c(=O)[nH]2)cc(OC)c1 the results were POLI inh 89%, Pol eta inh-1 -19%, FEN1 inhibitor 1%, WRN inhibitor -29% and Pol kappa inh-1 -4%.
`O=c1[nH]c(CSc2nc3ccccc3s2)nc2ccccc12` gave POLI inh 20%, POLB inh -11%, Pol eta inh-1 -4%, FEN1 inhibitor 13%, WRN inhibitor -3% and Pol kappa inh-1 0%.
Screening COc1ccc(NC(=O)/C(C#N)=C\c2ccc(-c3cc(C(=O)O)ccc3C)o2)cc1 returned POLI inh inconclusive, POLB inh 22µM*, Pol eta inh-1 20µM*, FEN1 inhibitor -11%, WRN inhibitor inconclusive, Pol kappa inh-1 inconclusive, Pol kappa inh-2 47* and Pol eta inh-2 43*.
Screening COc1ccccc1NC(=O)c1cc2cc3ccc(OC)c(Cl)c3nc2s1 returned POLI inh -27%, POLB inh 2.8µM*, Pol eta inh-1 inconclusive, FEN1 inhibitor inconclusive, Pol kappa inh-1 -9%[60.1 µM], Pol kappa inh-2 21* and Pol eta inh-2 inconclusive.
Screening O=C(NCc1ccco1)c1nc2nc(-c3cccs3)cc(C(F)(F)F)n2n1 returned POLI inh inconclusive, POLB inh inconclusive, Pol eta inh-1 18µM*, FEN1 inhibitor -11%, WRN inhibitor inconclusive, Pol kappa inh-1 inconclusive and Pol eta inh-2 76*.
`NNC(=O)c1ccc(C(=O)N(c2ccccc2)c2ccccc2)cc1` gave POLI inh 5%, FEN1 inhibitor 7% and Pol kappa inh-1 -12%.
For CSc1nsc(SCC(=O)Nc2ccc(NC(C)=O)cc2)n1 the results were POLI inh 45%, POLB inh 37%, Pol eta inh-1 -26%, FEN1 inhibitor 9%, WRN inhibitor -23% and Pol kappa inh-1 -10%.
`Cc1cc(NS(=O)(=O)c2ccc(NC(=O)COc3ccccc3[N+](=O)[O-])cc2)no1` gave POLI inh 35µM*, POLB inh 18µM*, Pol eta inh-1 20µM*, FEN1 inhibitor -15%, WRN inhibitor inconclusive, Pol kappa inh-1 inconclusive and Pol eta inh-2 67*.
Nc1ccc(C(CC(=O)O)n2cccc2)cc1 (centres undefined) was read as POLI inh 40µM*, POLB inh inconclusive, Pol eta inh-1 25µM*, FEN1 inhibitor 12%, WRN inhibitor -6%[11.6 µM], Pol kappa inh-1 45µM* and Pol eta inh-2 34*.
For O=C(NCc1ccccc1)C1=C[C@@H](c2ccc(Br)cc2)C[C@@H](OCCCCO)O1 the results were POLI inh 8%, POLB inh -2%, Pol eta inh-1 -14%, FEN1 inhibitor -9%, WRN inhibitor -7% and Pol kappa inh-1 0%.
Screening Cc1ccc(/C=C2\C(=N)N3N=C(CC(=O)N4CCCCC4)SC3=NC2=O)cc1 returned POLI inh inconclusive, POLB inh -21%, Pol eta inh-1 inconclusive, FEN1 inhibitor -15%, WRN inhibitor -2%[11.6 µM], Pol kappa inh-1 inconclusive and Pol eta inh-2 19*.
Cc1ccc(NC(=O)C(C)OC(=O)c2ccc(NS(=O)(=O)c3ccc(F)c(F)c3)cc2)cc1 (centres undefined) was read as POLI inh 4%, POLB inh 14%, Pol eta inh-1 -9%, FEN1 inhibitor -7%, WRN inhibitor -5% and Pol kappa inh-1 -22%.
`Cc1ccc(Nc2nc(Nc3ccc(Cl)cc3)nc(N3CCOCC3)n2)cc1` gave POLI inh -17%, FEN1 inhibitor -14% and Pol kappa inh-1 -1%.
`O=C(O)C1Cc2ccccc2CN1C(=O)COc1ccc(Cl)cc1Cl` (centres undefined) gave POLI inh 12%, POLB inh inconclusive, Pol eta inh-1 25µM*, FEN1 inhibitor -1%, WRN inhibitor -7%[11.6 µM], Pol kappa inh-1 -42% and Pol eta inh-2 inconclusive.
O=C(/C=C/c1ccc(F)cc1)c1cc(Br)ccc1O was read as POLI inh 59%, POLB inh 8%, Pol eta inh-1 -19%, FEN1 inhibitor -1%, WRN inhibitor -29% and Pol kappa inh-1 5%.
`O=C(O)CN1C(=O)/C(=C\c2cccc(OCc3ccc(Cl)cc3Cl)c2)SC1=S` gave POLI inh inconclusive, POLB inh 0%, Pol eta inh-1 79µM*, FEN1 inhibitor inconclusive, WRN inhibitor -15%[11.6 µM], Pol kappa inh-1 -9%, Pol kappa inh-2 47* and Pol eta inh-2 inconclusive.
For COc1cc(/C=C/c2ccc3cccc([N+](=O)[O-])c3n2)ccc1OCC(=O)O the results were POLI inh inconclusive, POLB inh inconclusive, Pol eta inh-1 20µM*, FEN1 inhibitor -7%, WRN inhibitor -20%[11.6 µM], Pol kappa inh-1 inconclusive, Pol kappa inh-2 inconclusive and Pol eta inh-2 76*.
`Cc1ccc(S(=O)(=O)CCC(=O)OCC(=O)Nc2sccc2C#N)cc1` gave Pol eta inh-1 28µM*, WRN inhibitor -2% and Pol eta inh-2 inconclusive.
